# What was measured:
# Experiment in all cases: DAPPL (digital affinity profiling via proximity ligation, sequencing); 10 mM Tris-HCl pH 7.5, 50 mM NaCl, 1 mM DTT, 4% glycerol, room temperature, 30 min; GST-TFs on glutathione beads, 16-mer random dsDNA library, 0.1% formaldehyde crosslink after washing; high values mean tight binding
# FLI1 = target: T1, FLI1 (Homo sapiens, UniProt Q01543 1-452); details: protein: recombinant; tags: N-terminal GST; dsDNA, one strand shown
# T1 sequence: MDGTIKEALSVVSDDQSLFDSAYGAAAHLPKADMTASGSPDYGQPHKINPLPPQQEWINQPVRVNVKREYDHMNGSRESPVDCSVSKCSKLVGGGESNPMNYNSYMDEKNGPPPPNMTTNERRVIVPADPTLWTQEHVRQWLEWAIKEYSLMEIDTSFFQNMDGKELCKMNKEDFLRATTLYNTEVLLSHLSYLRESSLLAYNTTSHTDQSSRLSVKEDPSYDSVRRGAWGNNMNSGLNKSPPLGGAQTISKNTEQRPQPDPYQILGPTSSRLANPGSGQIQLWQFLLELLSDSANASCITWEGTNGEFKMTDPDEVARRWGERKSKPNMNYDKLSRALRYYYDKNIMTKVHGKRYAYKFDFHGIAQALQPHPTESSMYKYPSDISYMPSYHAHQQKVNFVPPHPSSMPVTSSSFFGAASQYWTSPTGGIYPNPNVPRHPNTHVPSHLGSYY
# Procedure, shortened: (§1)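 Binding signal is each hexamer's read frequency for a factor divided by its frequency in the tag-only sample. The factors were GST-fused human transcription factors from yeast, captured on glutathione beads, DNA-barcoded and pooled with that sample. Pools were incubated with 200 nmole of a random double-stranded 16-mer DNA library in Tris/NaCl/DTT/glycerol buffer at room temperature for 30 min, then washed, crosslinked with 0.1% formaldehyde, proximity-ligated with BsaI/T4 ligase (1 h, 37 °C), PCR-amplified and sequenced on an Illumina NextSeq500.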
# HSF1 = HSF1 (Homo sapiens, UniProt Q00613 1-529); details: protein: recombinant; tags: N-terminal GST; chain copies: 3; dsDNA, one strand shown
# Sequence of HSF1 (Q00613 whole entry): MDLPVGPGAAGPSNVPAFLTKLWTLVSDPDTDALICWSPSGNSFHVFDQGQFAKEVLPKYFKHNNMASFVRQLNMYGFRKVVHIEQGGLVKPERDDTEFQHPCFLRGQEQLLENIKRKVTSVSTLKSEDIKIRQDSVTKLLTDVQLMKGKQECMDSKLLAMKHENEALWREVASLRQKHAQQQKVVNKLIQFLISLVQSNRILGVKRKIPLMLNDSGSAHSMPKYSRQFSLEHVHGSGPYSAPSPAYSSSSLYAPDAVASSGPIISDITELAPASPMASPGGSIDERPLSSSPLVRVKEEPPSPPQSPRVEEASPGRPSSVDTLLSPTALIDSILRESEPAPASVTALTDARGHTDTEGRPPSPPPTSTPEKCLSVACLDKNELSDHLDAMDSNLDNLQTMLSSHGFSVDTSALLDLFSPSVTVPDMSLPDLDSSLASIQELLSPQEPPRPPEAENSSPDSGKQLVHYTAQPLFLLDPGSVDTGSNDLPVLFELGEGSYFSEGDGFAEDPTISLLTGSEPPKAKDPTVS
# Procedure, shortened: as §1
# SPIC = target: T2, SPIC (Homo sapiens, UniProt Q8N5J4 1-248); details: protein: recombinant; tags: N-terminal GST; dsDNA, one strand shown
# T2 sequence: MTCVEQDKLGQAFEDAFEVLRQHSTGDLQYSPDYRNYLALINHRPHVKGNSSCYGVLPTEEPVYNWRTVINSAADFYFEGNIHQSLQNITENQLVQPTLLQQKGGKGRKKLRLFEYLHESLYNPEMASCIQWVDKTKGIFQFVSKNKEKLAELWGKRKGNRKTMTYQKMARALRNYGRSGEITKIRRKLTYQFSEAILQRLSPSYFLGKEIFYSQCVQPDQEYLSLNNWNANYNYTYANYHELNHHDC
# Procedure, shortened: as §1
# ETV3 = target: T3, ETV3 (Homo sapiens, UniProt P41162-2 1-143); details: protein: recombinant; tags: N-terminal GST; dsDNA, one strand shown
# T3 sequence: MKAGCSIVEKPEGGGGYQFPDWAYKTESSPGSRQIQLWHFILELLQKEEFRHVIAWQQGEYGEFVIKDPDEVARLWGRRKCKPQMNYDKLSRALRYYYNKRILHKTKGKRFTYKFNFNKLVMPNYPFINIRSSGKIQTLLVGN
# Procedure, shortened: as §1
# ELF1 = ELF1 (Homo sapiens, UniProt P32519 1-619); details: protein: recombinant; tags: N-terminal GST; dsDNA, one strand shown
# Sequence of ELF1 (P32519 whole entry): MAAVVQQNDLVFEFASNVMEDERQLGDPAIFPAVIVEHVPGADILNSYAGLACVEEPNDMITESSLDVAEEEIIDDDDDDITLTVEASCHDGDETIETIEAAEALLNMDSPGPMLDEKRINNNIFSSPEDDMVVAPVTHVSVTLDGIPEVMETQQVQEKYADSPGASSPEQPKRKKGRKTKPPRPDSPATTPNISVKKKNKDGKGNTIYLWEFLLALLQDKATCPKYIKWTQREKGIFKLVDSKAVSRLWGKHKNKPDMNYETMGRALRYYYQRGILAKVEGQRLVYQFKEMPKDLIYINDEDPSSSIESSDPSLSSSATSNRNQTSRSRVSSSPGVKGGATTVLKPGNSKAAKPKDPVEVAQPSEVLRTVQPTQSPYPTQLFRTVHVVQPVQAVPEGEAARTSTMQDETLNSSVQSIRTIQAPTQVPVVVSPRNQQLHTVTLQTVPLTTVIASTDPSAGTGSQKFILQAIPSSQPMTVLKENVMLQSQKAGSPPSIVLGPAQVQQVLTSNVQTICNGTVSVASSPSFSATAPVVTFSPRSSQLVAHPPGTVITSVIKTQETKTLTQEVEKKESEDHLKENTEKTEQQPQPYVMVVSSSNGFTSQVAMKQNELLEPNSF
# Procedure, shortened: as §1
# EHF = target: T4, EHF (Homo sapiens, UniProt Q9NZC4 1-300); details: protein: recombinant; tags: N-terminal GST; dsDNA, one strand shown
# T4 sequence: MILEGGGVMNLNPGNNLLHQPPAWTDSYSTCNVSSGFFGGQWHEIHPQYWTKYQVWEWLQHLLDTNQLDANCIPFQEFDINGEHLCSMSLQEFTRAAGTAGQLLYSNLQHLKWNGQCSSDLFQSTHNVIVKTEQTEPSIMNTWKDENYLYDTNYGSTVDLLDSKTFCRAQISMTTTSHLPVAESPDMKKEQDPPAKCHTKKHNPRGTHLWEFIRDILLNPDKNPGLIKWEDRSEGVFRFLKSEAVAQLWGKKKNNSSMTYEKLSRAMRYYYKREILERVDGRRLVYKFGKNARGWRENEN
# Procedure, shortened: as §1
# SPI1 = SPI1 (Homo sapiens, UniProt P17947 1-270); details: protein: recombinant; tags: N-terminal GST; dsDNA, one strand shown
# Procedure, shortened: as §1
# SPIB = SPIB (Homo sapiens, UniProt Q01892 1-262); details: protein: recombinant; tags: N-terminal GST; dsDNA, one strand shown
# Sequence of SPIB (Q01892 whole entry): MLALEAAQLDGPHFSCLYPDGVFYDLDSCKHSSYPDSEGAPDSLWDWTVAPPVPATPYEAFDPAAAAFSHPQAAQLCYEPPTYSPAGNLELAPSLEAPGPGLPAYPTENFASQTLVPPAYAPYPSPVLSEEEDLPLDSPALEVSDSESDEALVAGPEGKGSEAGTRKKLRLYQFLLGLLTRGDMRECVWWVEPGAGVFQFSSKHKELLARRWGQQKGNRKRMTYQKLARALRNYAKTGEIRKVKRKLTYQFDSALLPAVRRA
# Procedure, shortened: as §1
# ELK4 = target: T5, ELK4 (Homo sapiens, UniProt P28324-2 1-405); details: protein: recombinant; tags: N-terminal GST; dsDNA, one strand shown
# T5 sequence: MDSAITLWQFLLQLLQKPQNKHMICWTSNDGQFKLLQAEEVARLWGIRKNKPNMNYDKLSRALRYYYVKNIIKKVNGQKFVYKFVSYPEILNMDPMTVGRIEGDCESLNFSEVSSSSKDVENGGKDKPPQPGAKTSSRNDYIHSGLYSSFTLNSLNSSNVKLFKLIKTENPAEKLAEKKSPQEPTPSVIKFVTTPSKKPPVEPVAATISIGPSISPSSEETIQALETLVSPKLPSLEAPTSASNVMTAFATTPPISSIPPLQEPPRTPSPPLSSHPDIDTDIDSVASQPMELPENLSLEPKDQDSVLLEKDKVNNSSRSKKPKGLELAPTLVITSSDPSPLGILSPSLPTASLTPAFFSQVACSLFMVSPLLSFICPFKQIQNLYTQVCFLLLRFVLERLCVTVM
# Procedure, shortened: as §1
# ELF4 = ELF4 (Homo sapiens, UniProt Q99607 1-663); details: protein: recombinant; tags: N-terminal GST; dsDNA, one strand shown
# Sequence of ELF4 (Q99607 whole entry): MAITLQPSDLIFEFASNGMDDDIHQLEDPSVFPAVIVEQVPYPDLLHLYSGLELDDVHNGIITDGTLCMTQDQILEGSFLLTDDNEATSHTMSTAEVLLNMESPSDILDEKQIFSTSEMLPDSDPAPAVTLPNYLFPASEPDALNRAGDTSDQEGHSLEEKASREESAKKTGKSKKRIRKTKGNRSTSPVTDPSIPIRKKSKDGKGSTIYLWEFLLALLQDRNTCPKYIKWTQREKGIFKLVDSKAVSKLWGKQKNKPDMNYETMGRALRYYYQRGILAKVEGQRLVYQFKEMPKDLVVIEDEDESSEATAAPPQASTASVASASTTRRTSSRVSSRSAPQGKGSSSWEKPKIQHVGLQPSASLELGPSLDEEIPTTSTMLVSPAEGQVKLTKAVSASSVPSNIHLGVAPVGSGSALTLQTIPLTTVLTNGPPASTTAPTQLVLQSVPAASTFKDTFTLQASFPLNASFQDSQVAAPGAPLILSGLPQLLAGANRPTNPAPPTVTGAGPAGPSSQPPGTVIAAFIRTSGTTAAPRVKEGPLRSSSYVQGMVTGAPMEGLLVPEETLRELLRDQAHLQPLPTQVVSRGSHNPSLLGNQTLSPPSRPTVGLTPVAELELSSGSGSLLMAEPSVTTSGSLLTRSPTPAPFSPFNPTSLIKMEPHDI
# Procedure, shortened: as §1
# ELF3 = target: T6, ELF3 (Homo sapiens, UniProt P78545 1-371); details: protein: recombinant; tags: N-terminal GST; dsDNA, one strand shown
# T6 sequence: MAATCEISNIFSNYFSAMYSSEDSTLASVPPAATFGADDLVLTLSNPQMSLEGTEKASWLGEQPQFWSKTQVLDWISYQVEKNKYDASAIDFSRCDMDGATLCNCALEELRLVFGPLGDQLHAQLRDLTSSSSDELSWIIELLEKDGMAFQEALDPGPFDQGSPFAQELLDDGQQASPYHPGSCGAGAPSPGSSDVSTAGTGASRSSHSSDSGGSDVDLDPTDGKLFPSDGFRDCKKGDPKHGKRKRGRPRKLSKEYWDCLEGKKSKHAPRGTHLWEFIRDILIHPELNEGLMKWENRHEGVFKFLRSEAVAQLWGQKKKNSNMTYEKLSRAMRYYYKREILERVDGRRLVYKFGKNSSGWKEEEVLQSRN
# Procedure, shortened: as §1
# ETV1 = ETV1 (Homo sapiens, UniProt P50549 1-477); details: protein: recombinant; tags: N-terminal GST; dsDNA, one strand shown
# Sequence of ETV1 (P50549 whole entry): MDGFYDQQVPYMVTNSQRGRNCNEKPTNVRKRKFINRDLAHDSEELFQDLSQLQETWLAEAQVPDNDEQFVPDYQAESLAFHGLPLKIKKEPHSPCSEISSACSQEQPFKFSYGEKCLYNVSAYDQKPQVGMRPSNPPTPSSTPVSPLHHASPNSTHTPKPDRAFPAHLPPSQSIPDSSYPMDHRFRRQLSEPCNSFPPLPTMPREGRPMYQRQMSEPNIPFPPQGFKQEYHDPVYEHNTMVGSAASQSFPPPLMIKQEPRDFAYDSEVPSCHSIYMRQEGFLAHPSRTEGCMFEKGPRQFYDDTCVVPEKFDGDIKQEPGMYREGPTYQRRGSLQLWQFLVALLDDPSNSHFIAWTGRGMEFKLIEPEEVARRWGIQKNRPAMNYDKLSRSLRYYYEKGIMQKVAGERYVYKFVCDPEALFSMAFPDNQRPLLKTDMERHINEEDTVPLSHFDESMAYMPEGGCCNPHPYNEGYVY
# Procedure, shortened: as §1
# ERF = target: T7, ERF (Homo sapiens, UniProt P50548 1-548); details: protein: recombinant; tags: N-terminal GST; dsDNA, one strand shown
# T7 sequence: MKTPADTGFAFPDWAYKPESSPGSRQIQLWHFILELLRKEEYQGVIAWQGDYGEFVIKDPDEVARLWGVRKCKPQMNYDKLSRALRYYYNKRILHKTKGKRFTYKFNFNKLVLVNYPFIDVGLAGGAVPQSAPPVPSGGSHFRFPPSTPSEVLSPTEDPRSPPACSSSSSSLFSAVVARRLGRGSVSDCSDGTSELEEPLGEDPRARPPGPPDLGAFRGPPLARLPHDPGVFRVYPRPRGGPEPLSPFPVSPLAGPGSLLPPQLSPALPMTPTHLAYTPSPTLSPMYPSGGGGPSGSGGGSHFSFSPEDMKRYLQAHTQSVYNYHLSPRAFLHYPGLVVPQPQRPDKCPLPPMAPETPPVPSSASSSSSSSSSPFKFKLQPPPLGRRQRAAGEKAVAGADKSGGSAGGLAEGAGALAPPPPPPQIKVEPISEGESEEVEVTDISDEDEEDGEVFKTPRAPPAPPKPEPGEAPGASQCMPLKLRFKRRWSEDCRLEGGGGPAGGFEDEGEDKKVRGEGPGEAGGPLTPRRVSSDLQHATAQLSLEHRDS
# Procedure, shortened: as §1
# ETV3L = target: T8, ETV3L (Homo sapiens, UniProt Q6ZN32 1-361); details: protein: recombinant; tags: N-terminal GST; dsDNA, one strand shown
# T8 sequence: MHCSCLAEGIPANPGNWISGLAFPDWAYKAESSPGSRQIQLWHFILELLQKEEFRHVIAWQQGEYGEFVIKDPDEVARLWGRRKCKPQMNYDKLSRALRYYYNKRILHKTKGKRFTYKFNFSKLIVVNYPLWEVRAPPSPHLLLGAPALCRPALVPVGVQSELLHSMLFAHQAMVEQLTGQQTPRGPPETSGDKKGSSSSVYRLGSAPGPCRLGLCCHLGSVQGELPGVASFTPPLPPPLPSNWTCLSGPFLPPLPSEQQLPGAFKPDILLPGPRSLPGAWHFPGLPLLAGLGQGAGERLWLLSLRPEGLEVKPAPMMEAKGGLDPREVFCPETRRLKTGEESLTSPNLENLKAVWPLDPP
# Procedure, shortened: as §1
# ETV6 = ETV6 (Homo sapiens, UniProt P41212 1-452); details: protein: recombinant; tags: N-terminal GST; dsDNA, one strand shown
# Sequence of ETV6 (P41212 whole entry): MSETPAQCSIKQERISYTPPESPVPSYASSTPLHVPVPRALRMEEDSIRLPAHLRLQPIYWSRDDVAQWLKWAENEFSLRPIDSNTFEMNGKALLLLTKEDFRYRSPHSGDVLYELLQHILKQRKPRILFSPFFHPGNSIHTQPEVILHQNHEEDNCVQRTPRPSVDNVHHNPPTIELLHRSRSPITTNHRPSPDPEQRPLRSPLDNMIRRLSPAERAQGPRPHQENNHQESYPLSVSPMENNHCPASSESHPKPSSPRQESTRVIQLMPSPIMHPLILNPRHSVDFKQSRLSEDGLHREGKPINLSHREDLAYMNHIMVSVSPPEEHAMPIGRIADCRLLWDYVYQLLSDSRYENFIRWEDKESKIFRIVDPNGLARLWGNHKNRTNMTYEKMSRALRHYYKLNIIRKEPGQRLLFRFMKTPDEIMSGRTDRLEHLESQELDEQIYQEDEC
# Procedure, shortened: as §1
sequence,measurement,setting,value
ATTCGG,binding signal,FLI1,"1.01 fold enrichment (6-mer frequency, TF over GST control)"
same,binding signal,HSF1,"1.11 fold enrichment (6-mer frequency, TF over GST control)"
same,binding signal,SPIC,"1.04 fold enrichment (6-mer frequency, TF over GST control)"
same,binding signal,ETV3,"1.02 fold enrichment (6-mer frequency, TF over GST control)"
TCGCGT,binding signal,FLI1,"1.01 fold enrichment (6-mer frequency, TF over GST control)"
same,binding signal,ELF1,"1 fold enrichment (6-mer frequency, TF over GST control)"
same,binding signal,EHF,"1.02 fold enrichment (6-mer frequency, TF over GST control)"
same,binding signal,SPI1,"1 fold enrichment (6-mer frequency, TF over GST control)"
same,binding signal,SPIB,"1.01 fold enrichment (6-mer frequency, TF over GST control)"
same,binding signal,HSF1,"1.04 fold enrichment (6-mer frequency, TF over GST control)"
same,binding signal,ELK4,"1.06 fold enrichment (6-mer frequency, TF over GST control)"
GCTAGG,binding signal,FLI1,"1.01 fold enrichment (6-mer frequency, TF over GST control)"
same,binding signal,EHF,"1.12 fold enrichment (6-mer frequency, TF over GST control)"
same,binding signal,SPIC,"1.03 fold enrichment (6-mer frequency, TF over GST control)"
same,binding signal,ELF4,"1.06 fold enrichment (6-mer frequency, TF over GST control)"
same,binding signal,ELK4,"1.08 fold enrichment (6-mer frequency, TF over GST control)"
same,binding signal,ELF3,"1.14 fold enrichment (6-mer frequency, TF over GST control)"
same,binding signal,ETV1,"1 fold enrichment (6-mer frequency, TF over GST control)"
same,binding signal,ERF,"1.01 fold enrichment (6-mer frequency, TF over GST control)"
same,binding signal,ETV3L,"1.06 fold enrichment (6-mer frequency, TF over GST control)"
same,binding signal,ETV3,"1.03 fold enrichment (6-mer frequency, TF over GST control)"
same,binding signal,ETV6,"1.07 fold enrichment (6-mer frequency, TF over GST control)"
